Test [1] is described as follows: Nuclear factor erythroid 2-related factor 2/antioxidant responsive element (Nrf2/ARE) small molecule agonists: qHTS cell viability counter screen in human keratinocytes (AID 1919968; active = well fitted curve in the direction sought with a large enough effect in the repeat runs; an effect the other way counts as inactive or inconclusive; also: nearly all actives have a fitted effect of over 55% in size; also: potency is read from the fitted curve at half-maximal effect). An outline of the steps:
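KeratinoSens cells (HaCaT keratinocytes stably carrying an ARE-luciferase reporter) were seeded at 1,500 cells/well and rested 5 h at 37 C/5% CO2. They were then exposed to compounds in DMSO for 23 h. Viability was read by CellTiter-Fluor fluorescence after 1 h.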

Test [2] can be described thus: Nuclear factor erythroid 2-related factor 2/antioxidant responsive element (Nrf2/ARE) small molecule agonists: luciferase reporter gene qHTS assay in human keratinocytes (AID 1919969). Also: nearly all actives have a fitted effect of over 35% in size. On the technique in general: In a reporter assay the amount or activity of a reporter protein is the signal.
Test [3] deals with Gonadotropin-releasing hormone receptor (Homo sapiens) (UniProt P30968). Briefly: Human gonadotropin-releasing hormone receptor (GnRHR) small molecule agonists, calcium flux assay in GnRHR-HEK293 cells (AID 1920063). Also: nearly all actives have a fitted effect of over 35% in size. In a few lines: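 HEK293 cells stably expressing human GnRHR were plated 18 h at 37 °C, loaded with calcium dye 1 h at 37 °C, then given compound in agonist mode; fluorescence (Ex/Em 480/540) read kinetically for 3 min at 1 s intervals.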
Background: Calcium flux is commonly read through the fluorescence of an indicator in the cells.

For test [4], the target named is KiSS-1 receptor (Homo sapiens) (UniProt Q969F8). As to the kind of experiment: Human kisspeptin (KISS1R) small molecule agonists, calcium flux assay in KISS1R-HEK293 cells (AID 1920064; active = well fitted curve in the direction sought with a large enough effect in the repeat runs; an effect the other way counts as inactive or inconclusive). In a few lines: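 HEK293 cells stably expressing human KISS1R were plated 18 h at 37 °C, loaded with calcium dye for 1 h at 37 °C, then given compound by pin tool. Fluorescence (Ex/Em 480/540) was read kinetically for 3 min.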

Test [5] can be described thus: G protein-coupled receptor (GPCR) small molecule agonists, calcium flux assay: HEK293 wild type cell line counter screen (AID 1920065). In a few lines:
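Cells were plated and cultured 18 h at 37 C/5% CO2, then loaded with calcium dye for 1 h at 37 C. Compounds in DMSO were pin-transferred in agonist mode, and fluorescence (Ex/Em 480/540) was read kinetically for 3 min at 1 s intervals.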

Test [6] can be described thus: p53 small molecule agonists, cell-based qHTS assay with human liver microsomes (AID 1963577).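 Also: p53 response element beta-lactamase reporter cells with liver microsomes plus NADPH.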 In a few lines:
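p53RE-bla cells; 5 h settle, 37 C/5% CO2; cpd + HLM 0.5 mg/mL + NADPH 0.5 mg/mL (final); 16 h 37 C; LiveBLAzer 2 h RT dark; fluorescence readout.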
For orientation: Quantitative high-throughput screening tests each substance at several concentrations.

The nature of test [7]: p53 small molecule agonists, cell-based qHTS assay with rat liver microsomes (AID 1963578). An outline of the steps: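 Rat liver microsome activation: microsomes 0.5 mg/mL, NADPH 0.5 mg/mL final; p53RE-bla cells, 16 h 37 C; LiveBLAzer readout, 2 h RT dark.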
The nature of test [8]: p53 small molecule agonists, cell-based qHTS assay with human liver microsomes: qHTS cell viability counter screen (AID 1963579). Also: nearly all actives have a fitted effect of over 45% in size. An outline of the steps:
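Luminescent CellTiter-Glo read-out, 30 min at room temperature, gauged cytotoxicity in p53RE-bla cells exposed 16 h at 37 C to DMSO-dissolved compounds with metabolic activation by human liver microsomes and NADPH, each 0.5 mg/mL final.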

Test [9] is described as follows: p53 small molecule agonists, cell-based qHTS assay with rat liver microsomes: qHTS cell viability counter screen (AID 1963580). Also: nearly all actives have a fitted effect of over 45% in size. An outline of the steps: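 Viability is assessed in parallel with the p53 reporter read: HCT-116 p53RE-bla cells receive compounds plus rat microsomes and NADPH (0.5 mg/mL final apiece), incubate 16 h at 37 C, and then CellTiter-Glo luminescence is recorded.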

Test [10] can be described thus: p53 small molecule agonists, cell-based qHTS assay: qHTS cell viability counter screen (AID 1963581). Also: nearly all actives have a fitted effect of over 45% in size. An outline of the steps: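 p53RE-bla HCT-116 cells were exposed to compounds for 16 h at 37 C; after the beta-lactamase FRET read in the same wells, CellTiter-Glo was added and luminescence (intracellular ATP) read after 30 min at room temperature.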
Test [11] in a line: p53 small molecule agonists, cell-based qHTS assay (AID 1963582; active = well fitted activation curve with a large enough effect in the signal ratio in the repeat runs, not every such curve was filed as active; the % refers to the signal ratio). An outline of the steps:
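p53RE-bla beta-lactamase reporter cells rested 5 h at 37 C/5% CO2, then received compounds in DMSO by pin transfer and were incubated 16 h at 37 C. LiveBLAzer B/G FRET substrate was loaded for 2 h at room temperature before fluorescence reading.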

Test [12] has as its target Muscarinic acetylcholine receptor M1 (Homo sapiens) (UniProt P11229). Briefly: Cholinergic receptor muscarinic 1 (CHRM1) small molecule antagonists, cell-based qHTS assay (AID 1963588). Also: nearly all actives have a fitted effect of over 40% in size. In a few lines: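 CHRM1-CHO calcium-flux assay, antagonist mode. Cells were seeded 18 h, dye-loaded 1 h at 37 C and given compound for 5 min at RT, then acetylcholine was added at 50nM. FDSS fluorescence was read 3 min; 15 concentrations, three runs.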

Test [13] has the same target. Briefly: Cholinergic receptor muscarinic 1 (CHRM1) small molecule agonists, cell-based qHTS assay (AID 1963589). Also: nearly all actives have a fitted effect of over 35% in size. An outline of the steps: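 CHO cells stably expressing human CHRM1, seeded 18 h at 37 C/5% CO2, dye-loaded 1 h at 37 C, then given compound in agonist mode; intracellular calcium fluorescence read kinetically at 1 s intervals. Fifteen concentrations, three independent runs.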

A short description of test [14]: cAMP Responsive Elements (CRE) small molecule agonists, cell-based qHTS assay (AID 1963590). In a few lines: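 CRE-bla HEK 293T cells in DMEM with 10% dialyzed FBS, NEAA, pyruvate and 25 mM HEPES were plated 18 h at 37 C/5% CO2, then exposed to compounds in DMSO for 3 h before LiveBLAzer B/G FRET substrate addition.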
A short description of test [15]: cAMP Responsive Elements (CRE) small molecule antagonists, cell-based qHTS assay (AID 1963591; active = well fitted inhibition curve with a large enough effect in the signal ratio in the repeat runs, not every such curve was filed as active; the % refers to the signal ratio). An outline of the steps: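 CRE-bla HEK293T cells were plated 18 h at 37 °C/5% CO2, pinned with compound in DMSO, then stimulated with NKH477 at 0.25 uM final for 3 h. LiveBLAzer B/G FRET substrate was added and plates incubated 2 h at room temperature.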
For test [16], the target named is Beta-2 adrenergic receptor (Homo sapiens) (UniProt P07550). Briefly: Adrenergic beta2 receptor (ADRB2) small molecule antagonists, cell-based qHTS assay (AID 1963592). Also: series mostly up to about 92 µM; nearly all actives have a fitted effect of over 50% in size. An outline of the steps: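 Cells (CHO, stable ADRB2 overexpression) incubated 18-20hr at 37C; compounds added from DMSO; agonist mix (1nM isoproterenol, 100uM IBMX, 25uM Ro-20-1724) added; 0.5hr RT; d2-cAMP and anti-cAMP-cryptate added; 1hr RT; 665/615 nm read.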

Test [17] addresses D(2) dopamine receptor (Homo sapiens) (UniProt P14416). Briefly: Dopamine D2 receptor (DRD2) small molecule agonists, cell-based qHTS assay (AID 1963594). Also: nearly all actives have a fitted effect of over 35% in size. An outline of the steps:
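HEK293 cells stably expressing human DRD2, pre-treated with PDE inhibitor Ro20-1724 (0.1 mM final) and compound 10 min at room temperature, then stimulated with NKH477 (200nM […]) for 30 min. cAMP read by HTRF (665/620 nm).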

The target is the same in test [18]. As to the kind of experiment: Dopamine D2 receptor (DRD2) small molecule antagonists, cell-based qHTS assay (AID 1963595; active = well fitted inhibition curve with a large enough effect in the signal ratio in the repeat runs, with a control signal flat; the % refers to the signal ratio). An outline of the steps: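 Readout: HTRF cAMP, cAMP-d2 competing with cellular cAMP for anti-cAMP cryptate, read after 1 h. Cells: DRD2-HEK293. Conditions: 0.1 mM Ro20-1724, 12 nM quinpirole, 200 nM NKH477, 30 min RT.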
For test [19], the target named is Beta-2 adrenergic receptor (Homo sapiens) (UniProt P07550). Briefly: Adrenergic beta2 receptor (ADRB2) small molecule agonists, cell-based qHTS assay (AID 1963593).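 Also: CHO cells stably overexpressing human ADRB2.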 In a few lines:
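CHO cells stably over-expressing ADRB2 were plated overnight at 37C, then dosed with compounds plus a stimulation mix containing 100uM IBMX and 25uM Ro-20-1724 for 0.5hr at room temperature. cAMP was measured by HTRF competition, 1hr.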

Unmarked numbers belong to inactive results. Records with an inconclusive call do not appear. Calls of active or inactive are those of the source. Unless noted, calls follow the shape of the full dose curve.

Sequence of D(2) dopamine receptor (Homo sapiens) (P14416 whole entry, looked up): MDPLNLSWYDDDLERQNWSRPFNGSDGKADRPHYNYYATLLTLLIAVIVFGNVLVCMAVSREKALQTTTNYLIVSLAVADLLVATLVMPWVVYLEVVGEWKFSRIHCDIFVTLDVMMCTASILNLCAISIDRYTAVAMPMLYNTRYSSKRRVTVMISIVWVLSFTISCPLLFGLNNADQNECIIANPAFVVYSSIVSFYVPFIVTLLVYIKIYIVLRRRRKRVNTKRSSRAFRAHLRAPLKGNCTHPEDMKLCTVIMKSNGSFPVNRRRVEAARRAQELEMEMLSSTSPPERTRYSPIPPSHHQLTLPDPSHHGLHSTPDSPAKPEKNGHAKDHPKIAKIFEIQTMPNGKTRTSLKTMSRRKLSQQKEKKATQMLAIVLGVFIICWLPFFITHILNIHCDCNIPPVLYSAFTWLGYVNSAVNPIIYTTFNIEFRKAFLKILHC
Sequence of Gonadotropin-releasing hormone receptor (Homo sapiens) (P30968 whole entry, looked up): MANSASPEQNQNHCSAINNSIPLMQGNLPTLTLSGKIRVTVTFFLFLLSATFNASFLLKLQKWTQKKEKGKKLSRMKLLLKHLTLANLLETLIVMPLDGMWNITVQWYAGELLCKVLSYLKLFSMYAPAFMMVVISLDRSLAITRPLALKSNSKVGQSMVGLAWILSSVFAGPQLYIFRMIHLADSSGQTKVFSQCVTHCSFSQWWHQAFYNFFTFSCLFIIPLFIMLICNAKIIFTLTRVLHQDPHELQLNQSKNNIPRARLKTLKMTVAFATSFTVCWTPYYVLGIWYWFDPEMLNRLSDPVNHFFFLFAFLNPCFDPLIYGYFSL
Sequence of Beta-2 adrenergic receptor (Homo sapiens) (P07550 whole entry, looked up): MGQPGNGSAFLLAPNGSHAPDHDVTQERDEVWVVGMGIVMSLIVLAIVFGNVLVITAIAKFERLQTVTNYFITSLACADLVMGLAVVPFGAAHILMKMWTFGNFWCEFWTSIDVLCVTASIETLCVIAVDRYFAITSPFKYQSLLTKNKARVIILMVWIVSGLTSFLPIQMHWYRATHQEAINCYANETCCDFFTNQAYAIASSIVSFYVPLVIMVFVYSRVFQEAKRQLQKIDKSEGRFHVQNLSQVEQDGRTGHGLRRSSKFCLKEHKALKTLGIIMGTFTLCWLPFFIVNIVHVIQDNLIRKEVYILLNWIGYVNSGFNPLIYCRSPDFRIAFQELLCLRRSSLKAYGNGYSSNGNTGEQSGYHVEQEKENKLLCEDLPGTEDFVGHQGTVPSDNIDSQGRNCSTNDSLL
Sequence of KiSS-1 receptor (Homo sapiens) (Q969F8 whole entry, looked up): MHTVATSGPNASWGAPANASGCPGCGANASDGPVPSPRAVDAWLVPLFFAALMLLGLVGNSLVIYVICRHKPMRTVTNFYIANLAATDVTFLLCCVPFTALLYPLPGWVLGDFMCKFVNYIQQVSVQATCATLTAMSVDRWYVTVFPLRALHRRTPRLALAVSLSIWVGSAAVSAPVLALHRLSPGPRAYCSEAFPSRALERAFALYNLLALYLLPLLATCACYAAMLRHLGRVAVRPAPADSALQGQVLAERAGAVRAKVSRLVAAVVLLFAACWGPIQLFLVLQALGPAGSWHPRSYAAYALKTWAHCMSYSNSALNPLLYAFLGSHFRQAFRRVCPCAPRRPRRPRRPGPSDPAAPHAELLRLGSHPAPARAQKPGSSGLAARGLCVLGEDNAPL
Sequence of Muscarinic acetylcholine receptor M1 (Homo sapiens) (P11229 whole entry, looked up): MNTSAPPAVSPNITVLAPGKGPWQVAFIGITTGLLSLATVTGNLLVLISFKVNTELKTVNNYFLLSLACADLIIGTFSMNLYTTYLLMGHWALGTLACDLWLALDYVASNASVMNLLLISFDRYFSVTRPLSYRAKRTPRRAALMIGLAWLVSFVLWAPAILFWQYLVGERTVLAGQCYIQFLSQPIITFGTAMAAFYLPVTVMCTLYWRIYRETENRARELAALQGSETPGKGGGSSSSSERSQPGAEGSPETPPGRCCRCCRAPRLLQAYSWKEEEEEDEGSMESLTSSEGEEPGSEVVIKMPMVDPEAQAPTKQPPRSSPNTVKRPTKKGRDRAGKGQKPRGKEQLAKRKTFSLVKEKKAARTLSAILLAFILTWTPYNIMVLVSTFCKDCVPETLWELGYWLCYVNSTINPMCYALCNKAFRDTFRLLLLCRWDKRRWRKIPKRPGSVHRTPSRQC

Take `O=C1CC2(CCCC2)CC(=O)N1`: the Potency result in test [1], in [2], in test [3], in test [6], in test [7] and in test [8] was “inactive” in each case. The Potency entry in test [9], in [10], in test [11], in test [12], in [13] and in test [14] was “inactive” each time. The Potency entry in test [15], in test [16], in [17] and in test [18] was “inactive” throughout. Further, the result in [4] and in test [5] was inactive.
As to `Cc1ncc([N+](=O)[O-])n1CC(C)O` (stereo unspecified), the Potency entry in test [1], in test [2], in test [3], in [6], in test [7] and in test [8] was “inactive” throughout. Also, the Potency result in test [9], in [10], in test [11], in [14], in test [15] and in test [16] was “inactive” each time. For the same compound, the Potency entry in test [19], in test [17] and in test [18] was “inactive” each time. For the same compound, the result in test [4] and in [5] was inactive.
Turning to `CN(Cc1cc(Br)cc(Br)c1N)C1CCCCC1`, the Potency in test [1] was 16.8 µM (active). Also, the Potency result in test [2], in test [3], in test [6], in test [7], in [8] and in test [9] was “inactive” in each case. In addition, the Potency result in [10], in test [11], in [14], in [16], in test [19] and in test [17] was “inactive” each time. In test [18], the Potency result was “inactive”. In addition, the outcome in [4] and in [5] was inactive.
As to `CO[C@@]1(NC(=O)CSCC#N)C(=O)N2C(C(=O)O)=C(CSc3nnnn3C)CS[C@@H]21`, the Potency entry in [1], in test [2], in test [3], in test [6], in [7] and in test [8] was “inactive” in each case. Besides, the Potency entry in test [9], in [10], in test [11], in [14], in test [15] and in [16] was “inactive” in each case. For the same compound, in [17], the Potency result is “inactive”. In addition, the result in test [4] and in test [5] was inactive.
With `CCCCN1CCCC[C@H]1C(=O)Nc1c(C)cccc1C`, the Potency result in test [1], in test [2], in test [3], in test [6], in [7] and in [8] was “inactive” throughout. For the same compound, the Potency result in test [9], in test [10], in [11], in test [16], in test [19] and in [17] was “inactive” each time. Moreover, in test [18], the Potency result was “inactive”. For the same compound, the outcome in test [4] and in [5] was inactive.
Turning to `C[C@H]1C[C@H]2[C@@H]3CCC4=CC(=O)C=C[C@]4(C)[C@@]3(F)[C@@H](O)C[C@]2(C)[C@@]1(O)C(=O)COP(=O)(O)O`, the Potency result in test [1], in test [2], in test [3], in [6], in [7] and in test [8] was “inactive” in each case. Besides, the Potency result in test [9], in test [10], in test [11], in [15], in [16] and in [19] was “inactive” in each case. Besides, the Potency result in test [17] and in test [18] was “inactive” each time. The outcome in test [4] and in test [5] was inactive.
As to `C[N+]1(C)[C@@H]2CC(OC(=O)[C@H](CO)c3ccccc3)C[C@H]1[C@@H]1O[C@@H]12` (stereo partly specified), the Potency entry in test [1], in [2], in test [3], in [6], in test [7] and in test [8] was “inactive” throughout. Moreover, the Potency result in test [9], in test [10], in test [11], in test [14], in test [15] and in test [16] was “inactive” in each case. In addition, the Potency result in [17] and in [18] was “inactive” each time. For the same compound, the result in test [4] and in test [5] was inactive.
Turning to `CCC1=C(C)CN(C(=O)NCCc2ccc(S(=O)(=O)NC(=O)NC3CCC(C)CC3)cc2)C1=O` (stereo unspecified), the Potency entry in test [1], in test [2], in [3], in [6], in test [7] and in [8] was “inactive” in each case. The Potency result in test [9], in test [10], in [11], in test [16] and in test [17] was “inactive” throughout. Also, the outcome in test [4] and in test [5] was inactive.

These data come from PubChem BioAssay (Tox21).
